Assay outcomes as filed in PubChem BioAssay.
The sample as a whole holds a higher share of hits than the screen did.
Tgondii IFNg: T. gondii growth inhibition under IFN-gamma | AID 1259416 | activity change, negative = inhibition, % (no concentration beside the values) | Toxoplasma gondii growth in IFN-gamma-treated host cells; active compounds read low | actives 3.8% (n = 69,000); in the data active means activity change below about -70%, passing the limit was not always enough;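 further: host cells are HeLa cells infected with Toxoplasma gondii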
Of the large screens only hits and unclear results are named; the others gave an inactive call; ! = repeats disagree.

COc1ccc(O)c(C2=Nc3ccccc3N=C(c3ccccc3)C2)c1	none
Cc1ccc(N2CCCC2=O)cc1S(=O)(=O)NCCc1c(C)noc1C	none
CCc1cccc(-n2nnc(C(=O)N3CCC(N4CCCCC4)CC3)c2-c2ccncc2)c1	none
CCC(C)NCCOc1ccc(C(C)(C)c2ccccc2)cc1 (centres undefined)	none
O=C(COc1ccccc1F)NCCc1csc(-c2ccc(Cl)cc2)n1	none
Cc1n[nH]c(C)c1CCCNC(=O)c1cc(=O)[nH]c2ccccc12	none
O=C(C[C@H]1NCCC[C@@H]1O)Cn1cnc2cc(Br)c(Cl)cc2c1=O	Tgondii IFNg -80
Cc1nn(C)c(Oc2ccc(Cl)cc2)c1CN1CCOC(CN)C1 (centres undefined)	none
COc1ccc(C)cc1NC(=O)Nc1ccc(-c2nc(-c3ccc(C)cc3C)co2)cc1	none
Fc1ccc(-c2nc(N3CCN(c4ccccn4)CC3)ncc2-c2ncc[nH]2)cc1	Tgondii IFNg -92.3
O=C(COc1ccccc1)N1N=C(C(F)(F)F)CC1(O)c1ccc(Cl)cc1 (centres undefined)	none
O=C(c1cccs1)N1N=C(c2ccc(Cl)cc2)CC1(O)C(F)(F)F (centres undefined)	Tgondii IFNg -97
Cc1ccc(NC(=O)c2nnn(Cc3nc(-c4ccccc4)oc3C)c2C)cc1F	none
C[C@@H]1CCCCO[C@H](CN(C)Cc2ccncc2)[C@H](C)CN([C@H](C)CO)C(=O)c2cc(NS(=O)(=O)c3ccc(Cl)cc3)ccc2O1	Tgondii IFNg -103
COC(=O)c1cccc(C2CC(=O)Nc3cc(O)c(C)cc32)n1 (centres undefined)	Tgondii IFNg -81
Cc1cc(C(=O)N2CCC(N3CCCC3)CC2(C)C(=O)O)c(C)o1 (centres undefined)	none
Cc1cccc(CN2CCC3(CCC(COCC4CC4)N3C)CC2)n1 (centres undefined)	Tgondii IFNg -85
COc1ccc(NC(=O)NCC(c2cccnc2)c2cn(C)c3ccccc23)c(OC)c1 (centres undefined)	none
CC1CCCCN1S(=O)(=O)c1ccc2c(c1)CCC(=O)N2CC(=O)Nc1ccc2c(c1)OCCO2 (centres undefined)	none
Cc1ccsc1CN(C)c1nc(-c2cccnc2)nc2c1cnn2C	Tgondii IFNg -74
Cc1cc2cc(NC(=O)c3ccc(-n4cnnc4)cc3)cc(Cl)c2o1	none
CC(C)(C)[S@](=O)N1Cc2cc(C(=O)NC3CCC3)nc(-c3cccc(Br)c3)c2[C@@H]1CCO	Tgondii IFNg -75
O=C(c1ccccc1Br)N1CCc2c([nH]c3ccccc23)C1c1ccc(F)cc1 (centres undefined)	none
C[C@H](CO)N1C[C@H](C)[C@@H](CN(C)CC2CC2)OCCCC[C@H](C)Oc2ccc(NC(=O)c3ccccc3)cc2C1=O	none
CCSCCN1CCC(=O)N(Cc2ccccc2)C(CC)C1 (centres undefined)	none
O=C(NC1CC1)c1ccnc(-c2cccc3ccnn23)c1	none
COc1ccccc1C(=O)N1CCc2c([nH]c3ccccc23)C1c1ccccc1 (centres undefined)	none
CC1CN(S(=O)(=O)c2cccc(F)c2)CCC12CCC(C(=O)Nc1cccnc1)O2 (centres undefined)	none
Cc1nc2c(c3c1[nH]c1ccccc13)C(=O)CC(C)(C)C2	none
CCOC(=O)c1cncc(C#CCOC(=O)Nc2ccc(OC(F)(F)F)cc2)c1	none
Cc1cnn(Cc2nc(-c3ccc(NC(=O)c4cc(C)on4)cc3)oc2C)c1	Tgondii IFNg -95
Cc1nc(-c2cccc(F)c2)sc1CCNC(=O)c1ccc(Br)cc1	none
COC(=O)c1ccc(S(=O)(=O)NCc2csc3ccc(Cl)cc23)n1C	none
Cc1ccc(N2CC3(CCN(C(=O)C4CC4)C3)CC2=O)s1 (centres undefined)	none
COc1ccccc1-c1nc(Cc2noc(Cc3ccc(F)cc3)n2)c(C)o1	none
Cc1cnc(Nc2cccc(C3CCCN3C(=O)CCOc3ccccc3C)n2)s1 (centres undefined)	none
CCc1ccc(Nc2nc(C(=O)NCCc3ccco3)nc3ccccc23)cc1	none
Cc1sc(NC(=O)C(C)C)c(C(=O)N[C@@H]2C[C@@H](CO)N(C)C2)c1C	none
C[C@@H]1CCCCO[C@@H](CN(C)Cc2ccc(Cl)c(Cl)c2)[C@H](C)CN([C@@H](C)CO)C(=O)c2cc(NS(=O)(=O)c3cccs3)ccc2O1	none
CCOc1ccc(C(=O)NCCc2csc(-c3cccc(F)c3)n2)cc1OCC	none
COc1ccc2c(c1)NC1(CCN(C(=O)c3ccncc3)CC1)NS2(=O)=O	none
COc1ccc(CN2CC3(COC(C(=O)CCN4CCOCC4)C3)c3ccccc32)cc1 (centres undefined)	none
CC(C)NC(=O)N1CCC2(CC1)CCn1c(-c3cnn(C)c3)cnc12	none
Cc1ccc(NC(=O)CN2C(=O)CCc3cc(S(=O)(=O)N4CCC(C)CC4)ccc32)cc1F	none
COc1ccc(F)c(CN(CCCN(C)C)Cc2ccccn2)c1	none
COc1ccc2c(c1)CC(C(=O)N1CCc3sccc3C1c1cccs1)CO2 (centres undefined)	none
c1cc(-c2cc(C3CCN(Cc4ccc5c(c4)OCCO5)C3)ccn2)ccn1 (centres undefined)	none
CCCc1[nH]c(=O)cc2cc(OC)c(OC)cc12	none
COc1ccc(S(=O)(=O)N2CCCCCC2c2cc(C)on2)cc1 (centres undefined)	none
O=C(NCc1ccco1)c1nc(Nc2ccc(F)cc2)c2ccccc2n1	none
CC1Cc2cc(CN(C)C(=O)Cn3c(=O)oc4ccc(Cl)cc43)ccc2O1 (centres undefined)	Tgondii IFNg -92
CC1CCN(S(=O)(=O)c2ccc3c(c2)CCC(=O)N3CC(=O)Nc2ccc(F)c(F)c2)CC1	none
COc1ccc(S(=O)(=O)N2CCC(c3ccc4c(C)nn(C)c4n3)CC2)cc1	Tgondii IFNg -91
Cc1cc(C2CCCN2C(=O)c2cc(-c3ccccc3)n[nH]2)on1 (centres undefined)	none
C[C@@H]1CN([C@H](C)CO)S(=O)(=O)c2ccc(C#CC(C)(C)O)cc2O[C@@H]1CN(C)Cc1ccc(F)cc1	none
O=C(O)CC1CC2(CCN(C(=O)Cc3cccnc3)CC2)Oc2ccccc21 (centres undefined)	none
Cc1[nH]c2ccc(CNC(=O)CCN(C)C3CCS(=O)(=O)C3)cc2c1C (centres undefined)	none
Cc1cc(C)n(-c2c(Cl)cc(C(F)(F)F)cc2Cl)n1	none
CCOc1ccccc1C(=O)NCCc1csc(-c2cccc(F)c2)n1	Tgondii IFNg -90.8
OC(CCCc1ccccc1)(c1ccc(Cl)cc1)c1ccc(Cl)cc1	Tgondii IFNg -80
Cc1cnn(Cc2nc(-c3ccc(NC(=O)c4c(F)cccc4F)cc3)oc2C)c1	none
CCC[C@H](Nc1nc(-c2ccc(NC(=O)NCC)c(OC)c2)ncc1C)c1cccnc1	Tgondii IFNg -78
C[C@H](CO)N1C[C@H](C)[C@@H](CN(C)Cc2ccc(-c3ccccc3)cc2)Oc2c(NS(C)(=O)=O)cccc2C1=O	none
CCOCc1nnc(NC(=O)C2(C)CC(=O)N=C3C=C(C)C=CN32)s1 (centres undefined)	none
Cc1ccc(C)c(NC(=O)CN2C(=O)CCc3cc(S(=O)(=O)N4CCCCC4C)ccc32)c1 (centres undefined)	none
CCCC(=O)Nc1ccc(CC(=O)NCc2n[nH]c3c2CCC3)cc1	none
COc1ccc(OC)c(S(=O)(=O)NCc2c(F)cccc2Cl)c1	none
COc1ccc(N2CCN(c3nc(-c4ccc(Cl)cc4)nc4ccccc34)CC2)cc1	none
Cn1c(SCC(=O)N2CCN(C(=O)c3ccco3)CC2)nc2cccnc21	none
COc1ccc(-n2c(=O)c(C(=O)NCc3ccccc3)c(O)c3cccnc32)cc1	none
O=C(CCSc1ccccn1)c1ccc(Cl)cc1	none
CCCCCCCCc1ccc(-c2ccc(C(=O)O)cc2)cc1	none
